Laboratory results from PubChem BioAssay (NCI).
About 83,000 compounds went through this panel and 20% of them were active in at least one assay; those are over-represented in the sample as a whole.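 Values shown are percent growth following 48 h exposure of cells in 96-well plates to a single concentration of compound; below 10 was considered active.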 Values without a mark were called inactive. Activity calls are given as the source filed them.

What was measured:
Assay in all cases: NCI-60 one-dose screen, 48 h (100 = growth as untreated, 0 = no growth, -100 = all killed)
Settings in all cases: 10 µM unless noted
[1] = tested on: DU-145 prostate
[2] = tested on: K-562 leukemia
[3] = tested on: MALME-3M melanoma
[4] = tested on: MDA-MB-231 breast
[5] = tested on: RXF 393 renal
[6] = tested on: SF-268 CNS
[7] = tested on: SF-295 CNS
[8] = tested on: SF-539 CNS
[9] = tested on: UACC-257 melanoma
[10] = tested on: M14 melanoma
[11] = tested on: HCT-15 colon
[12] = tested on: HT29 colon
[13] = tested on: SNB-75 CNS
[14] = tested on: SNB-19 CNS
[15] = tested on: U251 CNS
[16] = tested on: PC-3 prostate
[17] = tested on: SK-MEL-5 melanoma
[18] = tested on: UACC-62 melanoma
[19] = tested on: LOX IMVI melanoma
[20] = tested on: SK-MEL-28 melanoma

SMILES	growth [1]	growth [2]	growth [3]	growth [4]	growth [5]	growth [6]	growth [7]	growth [8]	growth [9]	growth [10]	growth [11]	growth [12]	growth [13]	growth [14]	growth [15]	growth [16]	growth [17]	growth [18]	growth [19]	growth [20]
COc1ccc(N=C(c2ccccc2)C2C(=O)c3ccccc3C2=O)cc1	99.8%	75.4%	103%	103%	72.1%	97.7%	67.2%	72.3%	93.8%	92%	67%	79.5%	76.3%	89.5%	81.8%	32.3%	71.4%	63%	75.4%	74.1%
CCN1C(=O)N(CC)C2Nn3c(s/c(=C\c4ccc(Cl)cc4Cl)c3=O)=NC21 (stereo not given)	24.2%	11.4%	75.6%	27.3%	43%	64.6%	26.5%	13.1%	83.9%	26%	22.4%	79.3%	42.6%	48.6%	26.3%	33.6%	24.5%	41.1%	42.9%	45.2%
N=C1CCC(=N)c2c1c(O)c1ccccc1c2O	106%	65.1%	135%	89.6%	79.6%	85.4%	102%	171%	101%	118%	108%	101%	87.2%	103%	100%	80.3%	126%	102%	81.9%	106%
CCCc1cc2c(=O)c(C(=O)OC)c[nH]c2cc1N(CC)CC	112%	96.2%	95.4%	108%	29.3%	102%	85.2%	97.6%	136%	110%	95.9%	110%	104%	99.1%	104%	79.6%	91.5%	83%	108%	112%
Cc1ccc(/C=C/c2c(C(=O)/C=C/c3ccc(C(F)(F)F)cc3)c(C)nc3ccccc23)cc1	-78.3% (active)	-16.6% (active)	-65.4% (active)	-40.5% (active)	-87.8% (active)	-5% (active)	-75.8% (active)	-83.4% (active)	-17.7% (active)	-35.8% (active)	-29.6% (active)	5.36% (active)	-42.5% (active)	-62.9% (active)	-70.7% (active)	-43.8% (active)	-86.4% (active)	-45.8% (active)	-87.3% (active)	-63.2% (active)
O=C(/C=C/c1ccco1)c1ccc(Nc2nc(Nc3ccc(F)cc3)nc(Nc3ccc(Cl)cc3)n2)cc1	77%	67.4%	75.1%	55.1%	35.6%	80.2%	65.4%	102%	101%	84.5%	78.5%	61.8%	62.5%	107%	73.2%	72.7%	73.8%	81.7%	74.7%	60.3%
COc1ccc(C(=NN=C(N)N)c2ccc(OC)cc2)cc1	52.8%	19.9%	69.4%	48.4%	-2.81% (active)	47.1%	48.5%	57.7%	43.6%	18.3%	69.1%	15.4%	-5.63% (active)	43.6%	39.4%	30.6%	13.9%	52.6%	15.8%	59%
COc1nc(N(C)O)nc(N(C)O)n1	23.5%	20.3%	58.6%	49.1%	58.5%	30.9%	60.6%	20.1%	39.6%	15%	23.9%	46.3%	74.5%	31.8%	27.2%	42.9%	13.1%	11.5%	14.8%	53.2%
O=S(=O)(O)c1ccc(N/N=C/c2ccccc2Cl)cc1	116%	95.6%	109%	118%	125%	103%	108%	101%	116%	99.9%	97%	100%	94.6%	109%	99.5%	99.2%	103%	111%	128%	111%
O=c1[nH]c2ccccc2n1C1CCN(CCOc2ccccc2)CC1	73.4%	11.4%	99.9%	91.3%	28%	92.8%	76.9%	106%	95.1%	97%	85.1%	99.4%	80.5%	93.3%	88.9%	58.9%	95.6%	86%	95.2%	102%
CC(=O)n1c(-c2ccc(Cl)cc2)nc2c(c1=O)C(c1ccc(Cl)cc1)c1sc3c(Cl)cccc3c1O2 (stereo not given)	2.09% (active)	-0.184% (active)	51.8%	-28.8% (active)	-25.4% (active)	-0.0873% (active)	-20% (active)	-63.2% (active)	21.3%	-39.3% (active)	-37.4% (active)	-52.4% (active)	-22% (active)	14.2%	-37.7% (active)	4.54% (active)	-17.7% (active)	3.42% (active)	-33.8% (active)	18%
CCN(CC)c1ccc2nc3c4ccccc4c(=NC(=O)c4ccccc4-c4c5ccc(N(CC)CC)cc5[o+]c5cc(N(CC)CC)ccc45)cc-3oc2c1	-89.4% (active)	-85.7% (active)	54.9%	52.8%	61.6%	60.5%	-50.3% (active)	67%	49.7%	-3.37% (active)	6.13% (active)	1.92% (active)	67.7%	-22.3% (active)	20.5%	12.1%	-69.8% (active)	67.5%	-30.4% (active)	97.4%
CCN(CC)c1nc(SCC(=O)Nc2nc3ccc(C)cc3s2)nc(-c2ccccc2)c1C#N	101%	86.5%	103%	78%	97.3%	88.5%	92.9%	89.2%	96.5%	101%	83.8%	79.6%	85.6%	89.5%	87.6%	67%	90.2%	67.9%	98%	103%
COc1ccc2c(c1)CCCN2c1c2ccccc2nc2ccccc12	5.71% (active)	9.39% (active)	55.3%	6.06% (active)	27.1%	33.7%	8.45% (active)	-26.4% (active)	71.2%	3.64% (active)	12.5%	8.43% (active)	0.187% (active)	34.6%	14.1%	15.9%	2.04% (active)	5.34% (active)	12.2%	47%
